Test results published in PubChem BioAssay (Tox21).
A number with no mark means an inactive call. Calls of active or inactive are those of the source. Calls come from the whole dose curve; as a rule, active = well fitted curve in the direction sought with a large enough effect in the repeat runs; inconclusive = weak or mixed curves; inactive = flat fitted curve, though single readings scatter.

Experiment: qHTS assay to test for compound auto fluorescence at 590 nm (red) in HepG2 cell free culture (AID 720684)
Conditions: cell-free medium autofluorescence, red 540/590 nm; series mostly up to 91.3 µM
Excerpt: U.S. Tox21 Program National Center for Advancing Translational Sciences [NCATS] NIH Chemical Genomics Center [NCGC] U.S. Environmental Protection Agency [EPA] National Institutes of Environmental Health Sciences [NIEHS] National Toxicology Program [NTP] U.S. Food and Drug Administration [FDA] Tox21 Assay Overview: Compound auto fluorescence often interferes with screening of the compound library against various biological targets and signaling pathways. Some of these compounds may have fluorophoric properties. Such properties may interfere with the assay outputs resulting in false positives and/or negatives. To decrease such complications and ensure the compound activities are relevant in terms of biological response, the Tox21 10K compound library was screened for auto fluorescence. From the fluorophores used as reporter signals in our screening assays, the auto fluorescence equivalencies of compounds against three fluorophores have been evaluated: Triamterene, Fluorescein and Rose Bengal sodium for blue, green and red fluorescence, respectively. The fluorescence intensities were measured using Excitation/Emission wavelengths at 405/460nm, 485/535nm and 540/590nm for blue, green and red labels, respectively. This assay includes the red fluorescence data.
Tox21 Assay Protocol Summary: 5 uL of culture medium (MEM containing 10% FBS) per well was dispensed into black wall/clear bottom 1536-well plates using a Multidrop Combi Dispenser (ThermoFisher Scientific, Waltham, MA). After 23 nL compound or DMSO vehicle was transferred into assay plate by a pintool work station (Kalypsys, San Diego, CA), fluorescence intensities in the assay plates were measured by an Envision (PerkinElmer, Shelton, CT) plate reader using three labels for measuring blue, green and red fluorescence at […] 460, 535 and 590nm respectively.
% is set by controls: 0 for no effect and ±100 for the full control effect.

Compound	outcome	fluorescence, % of Rose Bengal
CC(=O)OC(C)(C)C	inactive	–
NC(=O)Nc1nc2ccccc2[nH]1	inactive	–
C=C(C)[C@@H]1CCC2=CC(=O)C[C@@H](C)[C@]2(C)C1	inactive	–
CCCCCC[C@@H](CCC)C(=O)O	inactive	–
COc1ccc(NC(C)=O)cc1	inactive	–
Oc1ccc2c(c1)OC[C@@H](N1CCC(O)(c3ccc(F)cc3)CC1)[C@H]2O	inactive	–
C1=C\CC/C=C\CC/C=C\CC/1	inactive	–
CC(C)(C)C(=O)/C=C/c1ccc(Cl)cc1	inactive	–
CCCCC=O	inactive	–
C=C(C)C(=O)NCCCN(C)C	inactive	–
Oc1cc(O)c2c(c1)O[C@H](c1ccc(O)c(O)c1)[C@H](O)C2	inactive	–
CCCCCOC(=O)Nc1nc(=O)n([C@@H]2O[C@H](C)[C@@H](O)[C@H]2O)cc1F	inactive	–
CC(C)(C)OC(=O)N1C[C@@H](F)C[C@H]1C(=O)O	inactive	–
CCC(C)(C)C1CCC(OC)CC1 (stereo not given)	inactive	–
C=CC(=O)OCCCCCC	inactive	–
CC(C)[N+](C)(C)CC(O)COc1cccc2ccccc12 (stereo not given)	inactive	–
CCN1CCN(c2cc3c(cc2F)c(=O)c(C(=O)O)cn3C2CC2)CC1	inactive	–
O=C(O)c1ccccc1S	inactive	–
O=Cc1ccccc1[N+](=O)[O-]	inactive	–
NC(=O)c1ncn([C@@H]2O[C@H](CO)[C@@H](O)[C@H]2O)c1O	inactive	–

Compound	outcome	fluorescence, % of Rose Bengal
CCCCN(CCO)CCO	inactive	–
CCCCNc1ccccc1	inactive	–
OCCN1C[C@H](O)[C@@H](O)[C@H](O)[C@H]1CO	inactive	–
CC(C)COC(=O)C(C)C	inactive	–
Nc1nc(F)nc2c1ncn2[C@@H]1O[C@H](CO)[C@@H](O)[C@@H]1O	inactive	–
CC(C)(O)C(=O)c1ccc(OCCO)cc1	inactive	–
COc1cc(C)cc(O)c1	inactive	–
CCCC(C)C(=O)O (stereo not given)	inactive	–
CC(C)CCOC(=O)CC(C)C	inactive	–
O=S(=O)(c1cccc2cnccc12)N1CCCNCC1	inactive	–
CC(=O)NC(Cc1ccccc1)C(=O)O (stereo not given)	inactive	–
CC12CCC(CC1=O)C2(C)C (stereo not given)	inactive	–
OCCCCCCO	inactive	–
CC(C)COC(=O)c1ccccc1O	inactive	–
C#CC(O)C(CC)CCCC (stereo not given)	inactive	–
CC1=CC(C)C(C=O)C(C)C1 (stereo not given)	inactive	–
CCN1CCCC(OC(=O)C(c2ccccc2)c2ccccc2)C1 (stereo not given)	–	0.44% [at 18.6 µM]
O=C1OC(=O)c2cc([N+](=O)[O-])ccc21	inactive	–
CCOC(=O)Nc1ccc2c(c1)N(C(=O)CCN1CCOCC1)c1ccccc1S2	–	0.0254% [at 18.6 µM]
CCCCCCOC(=O)CC(CC(=O)OCCCCCC)(OC(=O)CCC)C(=O)OCCCCCC	inactive	–
